Hits are enriched below; roughly 3% of the tested compounds scored in any of these assays.
PMP22 txn prim: modulates PMP22 transcription in S16 Schwann cells; S16 Pmp22-F2sN Schwann cells, FLuc/NLuc coincidence luminescence, 24 h; Potency, µM (doses to about 57.5 µM), inactives show at the top dose activity change, negative = inhibition, hits mostly inhibitors; hit rate 2% among 43,000; AID 1508649; active = clear falling dose curves in both reporters; inconclusive = both reporters move, but less clearly or upward; inactive = either reporter flat; the % is the NLuc reporter signal; note: potency is the fitted concentration of half-maximal effect; % is set by controls: 0 for no effect and ±100 for the full control effect
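S16(c9) Schwann cells with FLuc/NLuc coincidence reporter in the Pmp22 3' UTR; compounds pin-transferred, 24 h at 37C. Dual-luciferase read: FLuc first, then NLuc after Stop&Glo, each 10 min at room temperature.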
p53null 39C kill: p53 null cell cytotoxicity, nonpermissive temperature | hit rate 0.97% among 55,000 | AID 904 | H1299 p53-null (neo) cells, 39C, ATPlite viability, 24 h | Potency, µM (series often up to 46.1 µM), without a hit: at the top dose activity, negative = cell killing, most hits filed as cytotoxic;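 note: potency is the fitted concentration of half-maximal effect; 0% = DMSO only and -100% = full killing by 100 µM tamoxifen; nearly all actives have a fitted effect of over 50% in size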
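Concentration-response (up to 46 uM) was run for 24 h at the nonpermissive 39C on H1299-p53A138V or H1299-neo cells. ATP content was measured with ATPlite luminescence. AC50 values were Hill-modeled after normalizing between DMSO and 100 uM tamoxifen killing.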
p53null 32C kill: selectivity test: cytotoxicity in p53 null cells, permissive temperature; H1299-neo p53 null cells, ATP luminescence, 24 h, 32C; Potency, µM (series often up to 46.1 µM), for the others: at the highest dose activity change, negative = cytotoxicity, usual class: cytotoxic; hit rate 0.62% among 55,000; AID 903;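 note: potency is the fitted concentration of half-maximal effect; 0% = DMSO only and -100% = full killing by 100 µM tamoxifen; nearly all actives have a fitted effect of over 55% in size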
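H1299-neo, 600 cells/well; overnight 37C; cpd up to 46 uM, 24 h at 32C; ATPlite luminescence after 20 min RT; normalized to DMSO (0%) and tamoxifen 100 uM (100% kill); Hill-fit AC50.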
S16 F2sN tox: toxic to S16 Pmp22-F2sN Schwann cells; S16 Pmp22-F2sN Schwann cells (luciferase reporters placed in the Pmp22 gene) viability, CellTiter-Glo, 24 h; Potency, µM (series often up to 57.5 µM), without a hit: at the highest dose activity change, negative = cytotoxicity, most hits filed as cytotoxic; hit rate 0.48% among 43,000; note: potency is the fitted concentration of half-maximal effect; % is set by controls: 0 for no effect and ±100 for the full control effect; nearly all actives have a fitted effect of over 65% in size
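S16 Schwann cells carrying the Pmp22-F2sN reporter, seeded in 1536-well format, were exposed to library compounds for 24 h at 37C. Viability was read as CellTiter-Glo luminescence after 15 min at room temperature.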
OvCa metastasis: blocks SKOV3ip1 adhesion and invasion in omental model | hit rate 0.1% among 46,000 | AID 1963576 | SKOV3ip1-GFP adhesion/invasion on 3D omental model, fluorescence | Potency, µM (titrated, usually from 45.8 µM), for inactives: top-dose activity change, negative = inhibition, usual class: inhibitors;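 note: potency is the fitted concentration of half-maximal effect; plate controls were DMSO wells for no effect and tomatine positive control wells for full effect; nearly all actives have a fitted effect of over 65% in size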
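A 3D layer of primary human omental fibroblasts, mesothelial cells, fibronectin and collagen I, grown 48 hr, received SKOV3ip1-GFP cells in serum-free medium plus compounds at 0.36-46 umol/L. After 2 hr RT and 16 hr 37 C, fixed adherent GFP cells were counted; normalized to DMSO and tomatine.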
mTORC1 inh: reduces mTORC1 signaling in Tsc2 and p53 null MEF cells. Tsc2-/- p53-/- MEF, phospho-rpS6 immunofluorescence/PI, 24 h. Potency, µM (doses to about 38.3 µM), for inactives: at the highest dose activity change, negative = inhibition, usual class: inhibitors. hit rate 0.78% among 44,000;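 note: potency is the fitted concentration of half-maximal effect; plate controls were DMSO for no effect and rapamycin for full effect; nearly all actives have a fitted effect of over 50% in size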
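Tsc2-/-, p53-/- MEFs (empty-vector stable line) in DMEM + 10% FBS were treated with compounds 24 h at 37 degree Celsius, fixed, and immunostained for phospho-rpS6 (Alexa-488) with propidium iodide counterstain. Laser-scanning cytometry gave % positive cells, normalized against 7.5 nM rapamycin and DMSO.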
NLuc saturating: inhibits NanoLuc at saturating substrate, PMP22 counter-screen; shares compounds with PMP22 txn prim; Secreted NLuc enzyme (filtered S16 cell medium), Nano-Glo luminescence; Potency, µM (doses to about 57.5 µM), for inactives: at the highest dose activity change, negative = inhibition, hits mostly inhibitors; hit rate 4% among 690; note: potency is the fitted concentration of half-maximal effect; % is set by controls: 0 for no effect and ±100 for the full control effect
NLuc Km counter: inhibits NanoLuc under Km conditions, PMP22 counter-screen | Potency, µM (titrated, usually from 57.5 µM), without a hit: at the top dose activity change, negative = inhibition, most hits filed as inhibitors | secreted NLuc enzyme, coelenterazine luminescence, Km conditions | AID 1508639 | shares compounds with PMP22 txn prim | hit rate 5% among 690; note: potency is the fitted concentration of half-maximal effect; % is set by controls: 0 for no effect and ±100 for the full control effect
FLuc counter: counter-screen for PMP22 expression modulators: firefly luciferase inhibition. shares compounds with PMP22 txn prim. purified P. pyralis FLuc, luminescence, 10 min. Potency, µM (highest dose often 57.5 µM), for inactives: top-dose activity, negative = inhibition, usual class: inhibitors. 690 tested, under 10 active; note: % of control where 0% means no effect
Target sequence (P08659 whole entry, looked up): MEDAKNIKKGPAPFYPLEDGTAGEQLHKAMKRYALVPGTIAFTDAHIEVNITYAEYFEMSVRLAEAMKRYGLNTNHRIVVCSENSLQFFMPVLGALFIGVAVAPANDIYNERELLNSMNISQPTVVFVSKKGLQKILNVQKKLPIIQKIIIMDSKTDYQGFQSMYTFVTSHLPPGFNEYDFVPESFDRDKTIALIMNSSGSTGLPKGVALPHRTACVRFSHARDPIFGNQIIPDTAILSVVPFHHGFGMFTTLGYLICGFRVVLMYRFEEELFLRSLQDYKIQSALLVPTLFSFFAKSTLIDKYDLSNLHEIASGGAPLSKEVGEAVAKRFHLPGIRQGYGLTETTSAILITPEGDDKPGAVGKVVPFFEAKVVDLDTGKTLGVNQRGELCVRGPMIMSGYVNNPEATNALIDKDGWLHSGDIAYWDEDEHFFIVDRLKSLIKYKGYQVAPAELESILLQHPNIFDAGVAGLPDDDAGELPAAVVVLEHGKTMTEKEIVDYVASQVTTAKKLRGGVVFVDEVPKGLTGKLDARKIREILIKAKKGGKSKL
S16 F2sN tox cnf: S16 Schwann cell cytotoxicity, confirmatory. hit rate 7% among 690. shares compounds with PMP22 txn prim. S16 Schwann cells viability, CellTiter-Glo ATP luminescence, 24 h. Potency, µM (doses to about 57.5 µM), without a hit: top-dose activity change, negative = viability loss, actives largely listed as cytotoxic; note: potency is the fitted concentration of half-maximal effect; % is set by controls: 0 for no effect and ±100 for the full control effect
PMP22 txn conf: confirmation of modulators of PMP22 gene transcription in S16 cells; AID 1508646; shares compounds with PMP22 txn prim; Potency, µM (titrated, usually from 57.5 µM), for the others: at the highest dose activity change, negative = inhibition, actives largely listed as inhibitors; S16 Schwann cells Pmp22-F2sN, dual luciferase, 24 h; hit rate 22% among 690; active = clear falling dose curves in both reporters; inconclusive = both reporters move, but less clearly or upward; inactive = either reporter flat; the % is the FLuc reporter signal; note: potency is the fitted concentration of half-maximal effect
PMP22 HiBiT cnf: rat PMP22 protein level modulation, confirmatory | shares compounds with PMP22 txn prim | S16 Schwann cells Pmp22-HiBiT, luminescence, 48 h | Potency, µM (top dose mostly 27.9 µM), inactives show at the highest dose activity change, negative = inhibition, actives largely listed as inhibitors | 95 tested, under 10 active | AID 1508647
Active calls of the source: *; i = inactive; ? = inconclusive; . = no result shown. Unless noted, calls come from the whole dose curve; as a rule, active = well fitted curve in the direction sought with a large enough effect; inconclusive = small, poorly fitted or top-dose-only effect, or another doubt; inactive = no such curve, though single readings can be large; an effect the other way counts as inactive or inconclusive.

SMILES	PMP22 txn prim	p53null 39C kill	p53null 32C kill	S16 F2sN tox	OvCa metastasis	mTORC1 inh	NLuc saturating	NLuc Km counter	FLuc counter	S16 F2sN tox cnf	PMP22 txn conf	others
COc1cc(NS(=O)(=O)c2ccc3[nH]c4c(c3c2)CCCCCC4)cc(OC)c1	?	10%	51%	-17%	1%	?	.	.	.	.	.
Cn1nnnc1SCCNCc1cc(Br)ccc1OCc1ccccc1Cl	16µM*	-2%	-19%	?	-1%	-16%	?	?	-24%	-21%	?
CC1=Nc2cc(C(=O)NC3CCCCC3)ccc2Sc2ccc(Cl)cc21	6µM*	19%	40%	-6%	-5%	?	-4%	0%	2%	-5%	8.7µM*
Cc1nc2cccnc2n1C1CCN(S(=O)(=O)c2ccc(C(C)C)cc2)CC1	17µM*	24%	29%	?	-2%	-23%	-14%	3%	4%	-11%	-33%
Cc1ccc(NC(=O)C2CCN(c3nnc(C)c4c(C)n(-c5ccccc5)nc34)CC2)cc1Cl	-3%	30%	-4%	11%	-3%	-8%	.	.	.	.	.
CCc1cnn2c(NCc3ccc[n+]([O-])c3)cc(N3CCCC[C@@H]3CCO)nc12	.	.	.	.	-2%	.	.	.	.	.	.
Nc1ccc2nc(-c3cccs3)[nH]c2c1	.	-20%	?	.	.	.	.	.	.	.	.
COc1ccc(NC(=O)c2nnn(Cc3nc(-c4cc(OC)c(OC)c(OC)c4)oc3C)c2C)cc1	9%	-4%	6%	-2%	-6%	-10%	.	.	.	.	.
CN(C)CCNC(=O)c1ccc(-n2c(-c3ccccc3)cc3c2CCCC3)cc1	20µM*	14%	15%	26%	i	?	-1%	-1%	-8%	?	?
Cc1cccc(/C=C(\C#N)c2nc3ccccc3c(=O)[nH]2)c1	11µM*	-9%	1%	0%	11%	-3%	?	?	-5%	?	5%
Cn1nnnc1SCCCNCc1cccc(OCc2ccccc2)c1	20µM*	-16%	-6%	-6%	0%	-21%	-5%	1%	3%	-7%	-11%

Screening results (PubChem BioAssay)
